According to PubChem BioAssay AID434970 (Sanford-Burnham Center for Chemical Genomics, 2010):
About 310 (2.8%) of roughly 11,000 compounds were called active. This is one part of a sample in which actives are shown more often than they occur. No stated cut-off is given here; in the data, active means activity change below about -85%; inactive means the rest.

Each compound was assayed on intestinal alkaline phosphatase [Mus musculus] (assay: activators of mouse IAP, confirmation, biochemical, luminescence, single concentration (AID 434970)). Conditions: purified mouse IAP, CDP-Star luminescence, 30 min, at 10 µM; activation factor: measured here: IAP activation factor, stronger effect = higher value; activity change, negative = activation: stronger effect = lower value.

Q: Cc1cccc(NC(=O)/C(=C\c2ccco2)NC(=O)c2cccs2)c1 was tested. Which activation factor did it give?
A: The activation factor was 0.978.

Q: And the activity change, negative = activation?
A: The activity change, negative = activation was 2.15% (inactive).

Q: What does the source list for Cc1cnc(NC(=O)c2ccco2)s1?
A: activation factor: 0.954; activity change, negative = activation: 4.55% (inactive)

Q: With CCC(C)OC(=O)c1cc(C)nc2c(Br)cc(Br)cc12 (stereo not drawn) as the compound, how does the activation factor read?
A: Its activation factor is 1.02.

Q: What about the activity change, negative = activation of the same compound?
A: Its activity change, negative = activation is -2% (inactive).

Q: For CCOC(=O)CNC(=O)Nc1cccc(Cl)c1C, which activation factor is on record?
A: Its activation factor is 1.04.

Q: What about the activity change, negative = activation of the same compound?
A: Its activity change, negative = activation is -4.45% (inactive).

Q: How did the activation factor turn out when Cc1oc(-c2cccs2)nc1CSCC(=O)NC1CC1 was run?
A: The activation factor was 0.893.

Q: What about the activity change, negative = activation of the same compound?
A: Its activity change, negative = activation is 10.8% (inactive).

Q: C#CCOCCOCCOCCNc1nc(N2CCN(C(=O)CCCCCCCCCCNC(=O)[C@H]([C@@H](C)CC)n3cc(CCCCN=C(N)N)nn3)CC2)nc(N2CCN(C(=O)CCCCCCCCCCNC(=O)[C@H](CO)n3cc(CCCSC)nn3)CC2)n1 was tested. Which activation factor did it give?
A: Its activation factor is 15.4.

Q: What about the activity change, negative = activation of the same compound?
A: Its activity change, negative = activation is -1440% (active).

Q: With S=C(Nc1ccc(Cl)c(Cl)c1)NC1CCCCC1 as the compound, how does the activation factor read?
A: The activation factor was 1.9.

Q: What about the activity change, negative = activation of the same compound?
A: The activity change, negative = activation was -90.1% (inactive).

Q: For C[C@H](CO)N1C[C@H](C)[C@@H](CN(C)S(=O)(=O)c2ccc(F)cc2)Oc2ccc(NC(=O)Nc3ccc4c(c3)OCO4)cc2C1=O, which activation factor is on record?
A: The activation factor was 1.82.

Q: What about the activity change, negative = activation of the same compound?
A: The activity change, negative = activation was -81.6% (inactive).

Q: CCn1c2ccccc2c2cc(NC(=O)C3CCN(S(=O)(=O)c4cccs4)CC3)ccc21 was tested. Which activation factor did it give?
A: Its activation factor is 1.53.

Q: And the activity change, negative = activation?
A: Its activity change, negative = activation is -52.7% (inactive).

Q: Cc1ccc(C(=O)NCC(=O)O)cc1S(=O)(=O)N1CCCCC1 was tested. Which activation factor did it give?
A: The activation factor was 0.994.

Q: What about the activity change, negative = activation of the same compound?
A: The activity change, negative = activation was 0.55% (inactive).

Q: What does the source list for COc1ccc(OC)c(NC(=O)C2C3CCC(C3=C(C)C)C2C(=O)O)c1 (stereo not drawn)?
A: activation factor: 0.891; activity change, negative = activation: 10.9% (inactive)

Q: CCOC(=O)c1ccc(NC(=O)NC2CC3CCC(C2)N3Cc2nnnn2C(C)(C)C)cc1 (stereo not drawn) was tested. Which activation factor did it give?
A: Its activation factor is 1.46.

Q: What about the activity change, negative = activation of the same compound?
A: The activity change, negative = activation was -45.8% (inactive).

Q: With COc1ccc(CC(=O)N[C@@H]2c3ccccc3CC[C@@H]2OCc2ccccc2)cc1 as the compound, how does the activation factor read?
A: Its activation factor is 1.19.

Q: What about the activity change, negative = activation of the same compound?
A: The activity change, negative = activation was -18.9% (inactive).

Q: How did the activation factor turn out when COc1cccc(NC(=O)Nc2cc(Cl)ccc2C)c1 was run?
A: Its activation factor is 1.41.

Q: What about the activity change, negative = activation of the same compound?
A: Its activity change, negative = activation is -40.7% (inactive).

Q: What does the source list for COc1ccc2c(CC(=O)OCC(=O)N3CCc4ccccc43)coc2c1?
A: activation factor: 0.935; activity change, negative = activation: 6.5% (inactive)

Q: What does the source list for Cc1ccc(NC(=O)C(=O)NNC(=O)c2ccccc2C)cc1Cl?
A: activation factor: 0.889; activity change, negative = activation: 11.1% (inactive)

Q: What does the source list for Fc1ccc(OCc2nn3cnnc3s2)cc1?
A: activation factor: 0.923; activity change, negative = activation: 7.75% (inactive)

Q: Which results are given for O=C(Nc1cccc(-c2cccc(Cl)c2)c1)C1CCN(CC2CCOC2)CC1 (stereo not drawn)?
A: activation factor: 2.32; activity change, negative = activation: -132% (active)

Q: What does the source list for O=C(CSc1ncccn1)NCc1ccccc1?
A: activation factor: 1.02; activity change, negative = activation: -2% (inactive)

Q: Which results are given for COc1ccc(Cl)cc1NC(=S)NCCC(c1ccccc1)c1ccccc1?
A: activation factor: 2.07; activity change, negative = activation: -107% (active)

Q: With CC(=O)NC1=NN(C(C)=O)C(c2cccs2)S1 (stereo not drawn) as the compound, how does the activation factor read?
A: Its activation factor is 1.08.

Q: And the activity change, negative = activation?
A: Its activity change, negative = activation is -8% (inactive).

Q: How did the activation factor turn out when COc1ccc(NC(=O)Nc2ccc3c(c2)C(=O)N([C@@H](C)CO)C[C@@H](C)[C@@H](CN(C)S(=O)(=O)c2cccs2)O3)cc1 was run?
A: Its activation factor is 1.76.

Q: What about the activity change, negative = activation of the same compound?
A: Its activity change, negative = activation is -75.9% (inactive).

Q: For Cn1c(=O)c2c(nc(NC3CCCCC3)n2CC(=O)C23CC4CC(CC(C4)C2)C3)n(C)c1=O, which activation factor is on record?
A: The activation factor was 5.65.

Q: What about the activity change, negative = activation of the same compound?
A: The activity change, negative = activation was -465% (active).

Q: Which activation factor does the source give for Cc1ccc(NC(=O)C2CC(=O)n3c(nc4ccccc43)N2)cc1Cl (stereo not drawn) here?
A: The activation factor was 2.25.

Q: What about the activity change, negative = activation of the same compound?
A: The activity change, negative = activation was -125% (active).

Q: Which activation factor does the source give for Cc1nn(C(C)C)c(C)c1CN1CCC(C(=O)Nc2cccc(-c3cccc(F)c3)c2)CC1 here?
A: The activation factor was 4.89.

Q: And the activity change, negative = activation?
A: Its activity change, negative = activation is -389% (active).

Q: How did the activation factor turn out when CC(C)c1ccc(NC(=O)C2CC(=O)Nc3nc4ccccc4n32)cc1 (stereo not drawn) was run?
A: Its activation factor is 2.38.

Q: And the activity change, negative = activation?
A: Its activity change, negative = activation is -138% (active).

Q: What does the source list for CCOC(=O)C1=CN(Cc2cccc(-c3ccc4c(c3)OCO4)c2)S(=O)(=O)N(C)C1C (stereo not drawn)?
A: activation factor: 1; activity change, negative = activation: -0.3% (inactive)

Q: How did the activation factor turn out when COCCn1c(SCC(=O)Nc2nc3ccccc3s2)nnc1-c1ccoc1C was run?
A: The activation factor was 0.944.

Q: And the activity change, negative = activation?
A: The activity change, negative = activation was 5.6% (inactive).

Q: For CCOC(=O)c1ccc(N2CCN(c3ccccc3F)CC2)c(NC(=O)Nc2ccccc2)c1, which activation factor is on record?
A: Its activation factor is 3.14.

Q: And the activity change, negative = activation?
A: Its activity change, negative = activation is -214% (active).

Q: What does the source list for O=C(Nc1ccc(Br)c(Cl)c1)C1CC1?
A: activation factor: 1.01; activity change, negative = activation: -1.05% (inactive)

Q: CCOC(=O)/C(C#N)=C\c1ccco1 was tested. Which activation factor did it give?
A: Its activation factor is 1.12.

Q: And the activity change, negative = activation?
A: Its activity change, negative = activation is -11.7% (inactive).

Q: Which activation factor does the source give for Fc1cccc(NC(=S)NCc2ccccc2Cl)c1 here?
A: Its activation factor is 1.27.

Q: And the activity change, negative = activation?
A: Its activity change, negative = activation is -27.2% (inactive).

Q: How did the activation factor turn out when COc1ccc(Cl)cc1NC(=O)C1CCCO1 (stereo not drawn) was run?
A: The activation factor was 0.924.

Q: And the activity change, negative = activation?
A: The activity change, negative = activation was 7.6% (inactive).

Q: O=C(CCCc1ccccc1)Nc1ccnn1C1CCN(Cc2ccc(Cl)cc2)CC1 was tested. Which activation factor did it give?
A: The activation factor was 2.18.

Q: What about the activity change, negative = activation of the same compound?
A: Its activity change, negative = activation is -118% (active).

Q: COCCN(CC(=O)NCc1ccc2c(c1)OCO2)C(=O)CCC(=O)Nc1nccs1 was tested. Which activation factor did it give?
A: The activation factor was 0.99.

Q: And the activity change, negative = activation?
A: The activity change, negative = activation was 1% (inactive).

Q: Which activation factor does the source give for C[C@@H]1CN([C@@H](C)CO)C(=O)Cc2cc(NC(=O)Nc3cccc4ccccc34)ccc2O[C@@H]1CN(C)S(C)(=O)=O here?
A: The activation factor was 1.46.

Q: And the activity change, negative = activation?
A: The activity change, negative = activation was -46.2% (inactive).

Q: How did the activation factor turn out when O=C(Nc1ccccc1)Nc1cccc(C(F)(F)F)c1 was run?
A: Its activation factor is 1.82.

Q: And the activity change, negative = activation?
A: Its activity change, negative = activation is -82.1% (inactive).

Q: Which results are given for CC(NC(=S)Nc1ccc(S(=O)(=O)N2CCOCC2)cc1)C1CC2CCC1C2 (stereo not drawn)?
A: activation factor: 2.45; activity change, negative = activation: -145% (active)

Q: With COc1ccc(C2CC(c3cccc(F)c3)=NN2c2ccc(S(N)(=O)=O)cc2)cc1 (stereo not drawn) as the compound, how does the activation factor read?
A: Its activation factor is 1.67.

Q: What about the activity change, negative = activation of the same compound?
A: The activity change, negative = activation was -67.2% (inactive).

Q: How did the activation factor turn out when Cc1ccc(CNC(=O)/C(C#N)=C\c2ccc(N(C)C)cc2)cc1 was run?
A: The activation factor was 0.817.

Q: And the activity change, negative = activation?
A: Its activity change, negative = activation is 18.4% (inactive).

Q: O=C(CSc1ncn[nH]1)NCCc1ccccc1 was tested. Which activation factor did it give?
A: Its activation factor is 1.1.

Q: And the activity change, negative = activation?
A: The activity change, negative = activation was -10.3% (inactive).

Q: For COc1ccccc1NS(=O)(=O)c1ccc(C)c(C(N)=O)c1, which activation factor is on record?
A: The activation factor was 0.925.

Q: What about the activity change, negative = activation of the same compound?
A: The activity change, negative = activation was 7.5% (inactive).

Q: What does the source list for COc1ccc(CCNC(=O)c2cc(-c3cc(Cl)cc(Cl)c3)oc2C)cc1?
A: activation factor: 2.07; activity change, negative = activation: -107% (active)

Q: What does the source list for COCCNC(=O)CN(C)S(=O)(=O)c1ccc2c(c1)OCCO2?
A: activation factor: 0.928; activity change, negative = activation: 7.15% (inactive)
